Reference: ChEMBL document CHEMBL3988442, “University of Dundee, Small-Polar-MMV Screening Library” (2021)

Legend:
[1] = target: T1, Aspartate--tRNA(Asp/Asn) ligase (Mycobacterium tuberculosis (strain ATCC 25618 / H37Rv)) (UniProt P9WFW3); assay: Assay for Asp RNA synthetase-1 from Mycobacterium tuberculosis; type: functional; design: scale not given: direction of the effect not stated beside the values; conditions: 30 µM; also: in the data most compounds retested in dose-response had high values
T1 sequence (whole entry): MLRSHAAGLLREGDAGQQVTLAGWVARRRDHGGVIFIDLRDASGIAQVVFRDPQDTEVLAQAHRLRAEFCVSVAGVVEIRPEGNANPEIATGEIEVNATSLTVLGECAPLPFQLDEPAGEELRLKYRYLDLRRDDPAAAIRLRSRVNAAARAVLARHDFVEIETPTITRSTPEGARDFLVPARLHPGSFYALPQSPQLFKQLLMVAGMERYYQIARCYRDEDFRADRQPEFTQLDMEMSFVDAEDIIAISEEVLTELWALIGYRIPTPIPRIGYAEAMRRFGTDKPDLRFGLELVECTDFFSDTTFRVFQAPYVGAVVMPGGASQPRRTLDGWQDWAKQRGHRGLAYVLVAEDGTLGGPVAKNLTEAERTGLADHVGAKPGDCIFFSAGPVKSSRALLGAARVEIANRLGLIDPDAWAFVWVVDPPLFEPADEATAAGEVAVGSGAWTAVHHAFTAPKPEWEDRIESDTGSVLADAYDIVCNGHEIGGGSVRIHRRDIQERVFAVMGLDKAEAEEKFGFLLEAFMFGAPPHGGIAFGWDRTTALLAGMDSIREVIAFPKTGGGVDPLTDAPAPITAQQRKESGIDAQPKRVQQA

[2] = target: Shiga toxin 2 (Escherichia coli O157:H7) (UniProt P09385+P09386); assay: E. coli 0.157:H7 Shiga Toxin SOP - stx2 screening assay; type: functional; design: scale not given: direction of the effect not stated beside the values; conditions: 30 µM

Row | Structure (SMILES) | Percent Effect [1] [%] | Percent Effect [2] [%]
1 | CC(=O)N1CCN(C(=O)c2cc(-n3cnnn3)ccc2Cl)CC1 | -1.41 | -21.8
2 | CCOc1ccc(N2CCCN=C2NC(=O)c2cccc(Cl)c2)cc1 | 9.12 | -69.6
3 | c1cnn(Cc2cn3c(n2)CN(Cc2nccs2)CC3)c1 | -2.35 | -23.5
4 | Cn1nc(C2CCCN(Cc3cccc(F)c3)C2)c2nccnc21 (stereo unspecified) | -0.491 | 14.8
5 | c1cnn(CCN2CCOC(Cn3cncn3)C2)c1 (stereo unspecified) | 0.685 | -9.56
6 | COCCN1C(=O)CO[C@H]2CN(Cc3c[nH]nc3-c3ccccc3)C[C@@H]21 | -1.03 | 7.69
7 | Cc1nc(N2CCCCC2)ncc1C(=O)N1CC(C)(C)[C@@](C)(O)C1 | 4.7 | 3.19
8 | O=C(NCCC(=O)N1CCCC1)c1nn(-c2ccccc2F)cc1O | -3.29 | -59.6
9 | CCN1CCN(Cc2coc(-c3cccc(F)c3)n2)CC1 | -7.31 | -35.5
10 | O=C(c1cc(COc2ccc3c(c2)OCO3)[nH]n1)N1CC=CC1CO (stereo unspecified) | 1.75 | -30.9
11 | Cc1cc(C)c(CNC(=O)N2CCN(c3cnccn3)CC2)c(=O)[nH]1 | -0.167 | 9.86
12 | CC(C)N(C)C(=O)C1=NOC2(CCN(C(=O)c3ccc(Cl)cc3)C2)C1 (stereo unspecified) | 1.19 | -2.21
13 | O=S(=O)(Nc1cnn(C2CCOCC2)c1)c1ccc(F)c(F)c1 | 3.75 | 1.76
14 | CC(C)Oc1cc(N2C[C@@H](C)O[C@@H](C)C2)nc(N)n1 | -0.457 | 0.94
15 | Cc1noc(C)c1CNC(=O)N1CCC(CO)CC1 | 2.21 | -4.58
16 | CCc1c(C)nc2cc(C3CCN(Cc4ccccc4F)C3)nn2c1O (stereo unspecified) | 4.45 | -125
17 | Cn1ccc(C(=O)NC2CCC23CCN(Cc2cccnc2)CC3)c1 (stereo unspecified) | 0.843 | -5.95
18 | COc1c(CNC2CCN(C(=O)C3CC3)CC2)c(C(C)C)nn1C | 1.69 | 29.5
